Active and inactive are the calls of the source.
Tests used:
[1] = tested on: Plasmodium falciparum Sir2 (PF13_0152, Sir2A); test: Plasmodium falciparum Sir2A binding compounds – biochemical, small-molecule microarray, 635 nm fluorescence, primary screen (AID 1098); settings: fluorescence 635 nm, higher = more signal;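 also: score merges spot fluorescence intensity with its signal-to-noise ratio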
[2] = probe aDKK1 binding to arrayed compounds – biochemical, biotinylated probe, 635/667 nm fluorescence, primary screen (AID 1099); settings: small-molecule microarray, higher = more signal;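 also: score merges 667nm spot fluorescence with signal to noise across triplicate slides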
[3] = probe aCHRDL2 binding to arrayed compounds – biochemical, biotinylated probe, 635/667 nm fluorescence, primary screen (AID 1100); settings: small-molecule microarray, higher = more signal
[4] = change in splice reporter luminescence, either direction, cell-based, HEK293, spliceosome inhibition project, primary screen (AID 1101); settings: HEK293 splicing luciferase reporter, 24 h, higher = more signal, called active from +8 up or from −8 down;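 also: HEK293 cells carrying a splicing-competent luciferase reporter gene; test concentration not given here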
[5] = target: Fibroblast growth factor 10 (Homo sapiens) (UniProt O15520); test: compounds binding fibroblast growth factor 10 – biochemical, small-molecule microarray, 635 nm fluorescence, primary screen (AID 1102); settings: FGF10 binding, fluorescence 635 nm, higher = more signal
Chain of Fibroblast growth factor 10 (Homo sapiens) (O15520 whole entry, looked up): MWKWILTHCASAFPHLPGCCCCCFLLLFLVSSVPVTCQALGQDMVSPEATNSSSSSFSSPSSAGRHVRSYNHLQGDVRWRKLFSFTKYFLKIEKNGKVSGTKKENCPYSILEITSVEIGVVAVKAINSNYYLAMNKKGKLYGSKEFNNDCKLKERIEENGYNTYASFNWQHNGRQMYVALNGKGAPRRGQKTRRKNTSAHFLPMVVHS

[6] = tested on: glycogen synthase kinase-3 (GSK3A per assay name; protocol says GSK3B); test: compounds binding glycogen synthase kinase-3 – biochemical, small-molecule microarray, 635 nm fluorescence, GSK3A, primary screen (AID 1103); settings: fluorescence 635 nm, higher = more signal; also: the record names both GSK3A and GSK3B
[7] = target: Epidermal growth factor receptor (Homo sapiens) (UniProt P00533); test: compounds binding epidermal growth factor receptor – biochemical, small-molecule microarray, 635 nm fluorescence, primary screen (AID 1104); settings: EGFR binding, higher = more signal;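 also: score merges 667 nm emission intensity with spot signal to noise over triplicate slides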
Chain of Epidermal growth factor receptor (Homo sapiens) (P00533 whole entry, looked up): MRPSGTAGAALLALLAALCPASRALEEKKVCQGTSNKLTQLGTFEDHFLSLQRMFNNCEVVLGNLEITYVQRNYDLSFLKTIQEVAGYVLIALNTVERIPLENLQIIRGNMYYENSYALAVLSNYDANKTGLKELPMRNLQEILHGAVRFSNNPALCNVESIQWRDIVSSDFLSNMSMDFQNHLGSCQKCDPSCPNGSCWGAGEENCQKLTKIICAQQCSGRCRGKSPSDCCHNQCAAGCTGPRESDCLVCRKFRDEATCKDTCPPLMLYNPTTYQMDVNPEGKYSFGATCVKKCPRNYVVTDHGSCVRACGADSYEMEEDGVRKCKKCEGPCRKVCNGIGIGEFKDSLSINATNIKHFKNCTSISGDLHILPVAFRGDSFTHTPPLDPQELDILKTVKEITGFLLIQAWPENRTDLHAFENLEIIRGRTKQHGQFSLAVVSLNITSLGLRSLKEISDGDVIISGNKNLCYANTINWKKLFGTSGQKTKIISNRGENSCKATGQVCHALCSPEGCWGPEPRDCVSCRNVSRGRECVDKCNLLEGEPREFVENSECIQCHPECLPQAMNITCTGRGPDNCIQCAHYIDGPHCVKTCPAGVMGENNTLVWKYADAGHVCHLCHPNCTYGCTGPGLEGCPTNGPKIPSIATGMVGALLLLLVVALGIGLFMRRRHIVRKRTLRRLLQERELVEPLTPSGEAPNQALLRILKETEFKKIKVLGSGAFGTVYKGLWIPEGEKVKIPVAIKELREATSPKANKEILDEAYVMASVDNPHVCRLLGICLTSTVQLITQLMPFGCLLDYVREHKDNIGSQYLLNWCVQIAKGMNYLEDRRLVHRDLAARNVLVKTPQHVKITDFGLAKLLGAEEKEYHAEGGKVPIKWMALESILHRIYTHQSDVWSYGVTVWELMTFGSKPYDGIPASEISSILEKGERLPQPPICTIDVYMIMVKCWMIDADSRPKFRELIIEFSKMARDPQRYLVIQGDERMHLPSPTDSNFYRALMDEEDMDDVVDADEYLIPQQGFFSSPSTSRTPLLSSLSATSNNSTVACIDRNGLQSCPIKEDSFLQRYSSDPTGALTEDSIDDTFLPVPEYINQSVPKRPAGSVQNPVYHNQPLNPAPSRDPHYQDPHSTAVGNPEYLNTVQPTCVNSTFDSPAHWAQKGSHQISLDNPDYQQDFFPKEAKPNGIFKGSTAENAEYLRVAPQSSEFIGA

[8] = target: Follistatin-related protein 3 (Homo sapiens) (UniProt O95633); test: compounds binding follistatin-related protein 3 – biochemical, small-molecule microarray, 635 nm fluorescence, primary screen (AID 1105); settings: FSTL3 binding, higher = more signal;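 also: score merges emission near 667 nm and signal to noise per printed spot across three slides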
Chain of Follistatin-related protein 3 (Homo sapiens) (O95633 whole entry, looked up): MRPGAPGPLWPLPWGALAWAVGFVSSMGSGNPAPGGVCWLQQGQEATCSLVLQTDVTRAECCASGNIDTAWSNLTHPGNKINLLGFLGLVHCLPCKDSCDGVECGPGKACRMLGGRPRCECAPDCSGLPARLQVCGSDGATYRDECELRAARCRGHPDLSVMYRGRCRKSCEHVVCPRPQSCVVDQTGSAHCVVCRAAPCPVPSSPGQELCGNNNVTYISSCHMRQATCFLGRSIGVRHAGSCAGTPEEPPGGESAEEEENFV

[9] = target: Dickkopf-related protein 1 (Homo sapiens) (UniProt O94907); test: small molecules binding DKK1 protein – biochemical, small-molecule microarray, 635 nm fluorescence scan, primary screen (AID 1106); settings: higher = more signal;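 also: score merges emission near 667 nm with signal to noise over three replicate slides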
Chain of Dickkopf-related protein 1 (Homo sapiens) (O94907 whole entry, looked up): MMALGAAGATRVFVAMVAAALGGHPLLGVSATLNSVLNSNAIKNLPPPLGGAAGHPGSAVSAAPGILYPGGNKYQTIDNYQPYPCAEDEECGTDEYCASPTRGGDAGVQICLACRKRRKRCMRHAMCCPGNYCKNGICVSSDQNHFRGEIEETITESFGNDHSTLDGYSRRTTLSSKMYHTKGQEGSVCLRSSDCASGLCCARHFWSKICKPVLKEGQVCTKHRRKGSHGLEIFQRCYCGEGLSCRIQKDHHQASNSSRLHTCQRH

[10] = tested on: Inhibin beta A chain (activin A); test: small molecules binding activin A – biochemical, small-molecule microarray, 635 nm fluorescence scan, primary screen (AID 1107); settings: INHBA, higher = more signal;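 also: mouse activin A protein probed at 4.33 µg/mL on printed slides; score merges bound-protein fluorescence near 667 nm with spot signal-to-noise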
[11] = tested on: Human papillomavirus type 1a protein E7 (residues 44-93); test: small molecules binding HPV E7 44-93 – biochemical, small-molecule microarray, residues 44-93, 635 nm fluorescence, primary screen (AID 1108); settings: fluorescence 635 nm, higher = more signal;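 also: E7 fragment applied at 1 µg/mL in TBST for 1 h at 4 C; score combines spot fluorescence with its signal to noise ratio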
[12] = hepatitis C replication reporter changes, two-sided – Huh7 cells, luciferase reporter, HCV replication inhibitor project, primary screen (AID 1109); settings: Huh7 HCV replicon luciferase reporter, 48 h; higher = more signal;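 also: huh7 hepatoma cells harbouring a luciferase neomycin HCV replicon reporter; luciferase luminescence as measure of HCV replicon replication; test concentration not given here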
[13] = target: Left-right determination factor 2 (Homo sapiens) (UniProt O00292); test: small molecules binding LEFTY2 protein – biochemical, small-molecule microarray, 635 nm fluorescence scan, primary screen (AID 1110); settings: higher = more signal
Chain of Left-right determination factor 2 (Homo sapiens) (O00292 whole entry, looked up): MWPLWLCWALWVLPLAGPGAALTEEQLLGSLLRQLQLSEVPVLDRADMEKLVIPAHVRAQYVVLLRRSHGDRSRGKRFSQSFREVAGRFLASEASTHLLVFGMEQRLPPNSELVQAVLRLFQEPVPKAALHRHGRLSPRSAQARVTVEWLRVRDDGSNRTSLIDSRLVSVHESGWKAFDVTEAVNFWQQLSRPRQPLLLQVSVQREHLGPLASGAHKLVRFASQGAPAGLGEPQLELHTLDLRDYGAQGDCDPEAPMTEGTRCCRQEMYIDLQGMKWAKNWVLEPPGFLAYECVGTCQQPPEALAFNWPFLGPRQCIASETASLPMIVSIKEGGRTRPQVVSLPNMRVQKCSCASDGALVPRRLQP

[14] = target: Calmodulin-1 (Homo sapiens) (UniProt P0DP23); test: small molecules binding calmodulin-1 with EGTA – biochemical, small-molecule microarray, Cy5-labelled CALM1, profiling panel (AID 1111); settings: Cy5-CALM1 binding fluorescence, higher = more signal;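 also: labelled calmodulin applied in Tris saline Tween buffer holding calcium plus EGTA and DTT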
[15] = target: Calmodulin-1 (Homo sapiens) (UniProt P0DP23); test: small molecules binding Ca-loaded calmodulin-1 – biochemical, small-molecule microarray, Cy5-labelled CALM1, plus calcium, artefact control for SMM control-protein annotation, profiling panel (AID 1112); settings: Cy5-CALM1 binding fluorescence, higher = more signal;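 also: score merges spot fluorescence with signal to noise from triplicate slides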
[16] = probe aWnt5a binding to arrayed compounds – biochemical, biotinylated probe, 635/667 nm fluorescence, primary screen (AID 1113); settings: small-molecule microarray, higher = more signal;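 also: score merges 667 nm fluorescence intensity with signal-to-noise per printed feature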
[17] = probe aShh binding to arrayed compounds – biochemical, biotinylated probe, 635/667 nm fluorescence, primary screen (AID 1114); settings: small-molecule microarray, higher = more signal;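 also: probe is biotin-labelled aShh protein from a stem cell growth factor screen; measures binding of labelled protein to compounds printed on the slide; score merges feature fluorescence at 667 nm with signal-to-noise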
[18] = probe aNog binding to arrayed compounds – biochemical, biotinylated probe, 635/667 nm fluorescence, primary screen (AID 1115); settings: small-molecule microarray, higher = more signal;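 also: probe is biotinylated aNog protein used at 0.15 µg/mL for 1 h at 4 C; z-score combines 667 nm fluorescence of each spot with its signal to noise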
[19] = target: Torsin-1A-interacting protein 1 (Homo sapiens) (UniProt Q5JTV8); test: compound microarray binding of lysate hLAP1 – cell lysate, small-molecule microarray, COS7 lysate, 635/667 nm fluorescence, primary screen (AID 1116); settings: 635 nm fluorescence, higher = more signal
Chain of Torsin-1A-interacting protein 1 (Homo sapiens) (Q5JTV8 whole entry, looked up): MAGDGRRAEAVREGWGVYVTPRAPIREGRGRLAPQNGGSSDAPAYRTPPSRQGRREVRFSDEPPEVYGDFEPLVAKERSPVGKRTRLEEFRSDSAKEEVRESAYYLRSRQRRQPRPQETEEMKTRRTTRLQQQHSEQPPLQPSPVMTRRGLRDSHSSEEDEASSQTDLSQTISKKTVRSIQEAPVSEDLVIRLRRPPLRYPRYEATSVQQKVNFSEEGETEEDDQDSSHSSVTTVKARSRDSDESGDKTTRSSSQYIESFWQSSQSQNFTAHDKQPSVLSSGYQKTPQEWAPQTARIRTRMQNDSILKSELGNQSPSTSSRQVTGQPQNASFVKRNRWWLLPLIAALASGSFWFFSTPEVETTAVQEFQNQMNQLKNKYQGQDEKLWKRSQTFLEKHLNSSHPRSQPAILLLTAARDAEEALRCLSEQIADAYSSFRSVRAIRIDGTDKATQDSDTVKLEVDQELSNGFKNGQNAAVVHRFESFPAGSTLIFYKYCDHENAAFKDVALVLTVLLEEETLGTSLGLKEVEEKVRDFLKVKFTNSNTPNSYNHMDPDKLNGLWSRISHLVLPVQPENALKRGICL

[20] = target: Alpha-bungarotoxin (Bungarus multicinctus) (UniProt P60615); test: compounds binding labelled alpha-BTX control protein – biochemical, small-molecule microarray, Alexa647 label, 635/667 nm fluorescence, artefact control for SMM control protein annotation, profiling panel (AID 1117); settings: alpha-BTX-A647 binding fluorescence, higher = more signal
Chain of Alpha-bungarotoxin (Bungarus multicinctus) (P60615 whole entry, looked up): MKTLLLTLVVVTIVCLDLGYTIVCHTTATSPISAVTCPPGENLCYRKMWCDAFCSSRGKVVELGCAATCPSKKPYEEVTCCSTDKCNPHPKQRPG

Row | SMILES | composite z-score [1] | composite z-score [2] | composite z-score [3] | z-score [4] | composite z-score [5] | composite z-score [6] | composite z-score [7] | composite z-score [8] | composite z-score [9] | composite z-score [10] | composite z-score [11] | z-score [12] | composite z-score [13] | composite z-score [14] | composite z-score [15] | composite z-score [16] | composite z-score [17] | composite z-score [18] | composite z-score [19] | composite z-score [20]
1 | CCOC(=O)C[C@H]1[C@H](OC(=O)Cc2ccc3c(c2)OCO3)[C@@H](NC(=O)Cc2ccc(OC)cc2)c2cc(OCCCO)ccc2N1C(=O)c1ccccc1 | 1.07 | 0.423 | 0.383 | -0.484 (inactive) | 0.647 | 0.614 | 0.0042 | 0.312 | 0.149 | 0.265 | 0.142 | -1.72 | 0.609 | 0.0314 | -0.551 | -0.154 | 0.233 | 0.588 | 0.569 | 0.997
2 | C[C@H]1C2=C3C(CC[C@H]4C(OCc5ccc(F)cc5C(F)(F)F)OC[C@](C)([C@@H]34)N(C(=O)OC(C)(C)C)C2)C(CO)C1CO (stereo not given in full) | 0.0402 | -0.0997 | 0.984 | 0.509 (inactive) | -0.0455 | 0.875 | -0.249 | 0.885 | -0.461 | 1.09 | 1.34 | -2.81 | -0.593 | 2.4 | 0.861 | 0.114 | 0.255 | -0.697 | 0.222 | 0.671
3 | O=C1OC[C@@H](c2ccccc2)N2CC(/C=C/c3ccccc3)=CC12 (stereo not given in full) | -0.0726 | -0.144 | 0.537 | -0.521 (inactive) | -0.529 | -0.511 | -2.06 | -1.16 | -1.15 | 0.0575 | -1.13 | -0.557 | -1.43 | -0.353 | -0.221 | -0.284 | -0.2 | -0.0118 | -0.383 | -0.273
4 | C=C(COC)/C(=C/C[C@@H](OC(=O)c1ccncc1)c1cccc(OCCO)c1)c1cnc2ccccc2c1 | -0.0365 | 0.432 | 0.347 | -1.36 (inactive) | 1.48 | 1.3 | 1.65 | 1.65 | 0.769 | 1.81 | 0.429 | -3.87 | 1.04 | 1.3 | -0.102 | -0.0161 | 0.259 | 0.581 | 1.54 | 3.87
5 | C[C@]1(C(=O)NC2CC2)c2ccccc2C(=O)N(Cc2ccc(OC(F)(F)F)cc2)[C@H]1c1ccc(CO)cc1 | -0.419 | -0.0414 | 0.755 | 0.765 (inactive) | -0.326 | -0.0882 | -0.617 | -0.409 | -0.758 | 0.781 | -0.633 | -0.144 | -1.07 | -0.42 | 0.479 | -0.0792 | -0.0243 | 0.625 | 0.297 | 0.585
6 | COC(=O)[C@@]1(Cc2ccccc2)[C@H]2c3cc(C(=O)N4CCCC4)[nH]c3C[C@H]2CN1C(=O)c1ccccc1 | 1.1 | 0.865 | 0.91 | -0.0516 (inactive) | -0.486 | 0.0863 | -0.478 | -0.444 | -0.988 | 0.916 | -1.89 | -0.151 | -0.632 | 0.677 | 0.705 | 0.0913 | -0.243 | 1.1 | 1.96 | -0.243
7 | COCCOC(=O)N1C(=O)[C@@]2(c3cc(C#Cc4ccc(OC)cc4)ccc31)[C@H](C(=O)NC[C@H](O)c1ccccc1)[C@H]1C(=O)O[C@H](c3ccccc3)[C@H](c3ccccc3)N1[C@@H]2c1ccc(O)cc1 | 0.557 | 0.139 | 0.234 | -0.577 (inactive) | 1.17 | 1.35 | 0.725 | 1.41 | 0.95 | 0.033 | 0.872 | -1.45 | 0.887 | 0.0624 | -0.0377 | -0.0816 | 0.875 | 0.369 | 1.37 | 0.931
8 | O=C(CS)NCCCCCCNC(=O)[C@@H]1C[C@@H]2C(=O)N3CCC[C@H]3C(=O)N2[C@@H]1c1cccc(OCCO)c1 | 1.62 | 0.0302 | 0.396 | -1.77 (inactive) | 0.964 | 0.896 | 0.559 | 0.704 | 0.426 | 0.653 | 1.41 | 0.0871 | 0.289 | 1.49 | 0.36 | 0.206 | -0.0866 | 0.0482 | 1.41 | 2.16
9 | C[n+]1ccc(CCCO)cc1 | 0.365 | -0.0442 | 0.0977 | -0.164 (inactive) | 0.113 | -0.262 | -0.455 | 0.0584 | 0.457 | 1.57 | -0.225 | -0.125 | 0.0525 | -0.628 | 0.371 | -0.0462 | 0.475 | -0.253 | 1.26 | -0.739
10 | CCOC(=O)C1=CC[C@@H](c2ccc([N+](=O)[O-])cc2)N(S(=O)(=O)c2ccc(C)cc2)[C@H]1c1ccccc1 | 0.992 | 0.291 | 0.304 | -0.8 (inactive) | 1.21 | 0.154 | 0.764 | 1.26 | 0.293 | 0.521 | 1.4 | -1.55 | 0.995 | 0.455 | 0.423 | 0.0324 | -0.0769 | 0.506 | 0.378 | 0.962
11 | C=C(COC)/C(=C/C[C@@H](OC(=O)c1ccncc1)c1ccc(OCCO)cc1)c1cnc2ccccc2c1 | 0.212 | 0.0923 | -0.0001 | -0.275 (inactive) | 1.46 | 1.3 | 1.35 | 1.58 | 0.99 | 1.95 | 1.3 | -1.59 | 1.12 | 0.695 | -0.604 | 0.0151 | -0.167 | 0.827 | 1.66 | 1.5

Source: PubChem BioAssay
